Test results reported in ChEMBL document CHEMBL1157539, “Thousands of chemical starting points for antimalarial lead identification” (Nature, 2010).

Assays:
Type in all cases: functional
[1] = tested on: Plasmodium falciparum; experiment: GSK_TCMDC: Inhibition of Plasmodium falciparum 3D7 in whole red blood cells, using parasite LDH activity as an index of growth. Test compounds present at 2uM
[2] = tested on: Plasmodium falciparum; experiment: GSK_TCMDC: Inhibition of Plasmodium falciparum Dd2 in whole red blood cells, using parasite LDH activity as an index of growth. Test compounds present at 2uM
[3] = tested on: HepG2; experiment: GSK_TCMDC: Percent inhibition of human HepG2 cell line. Test compounds present at 10uM.

Row | SMILES | Inhibition [1] | Inhibition [2] | Inhibition [3]
1 | CN1CCC(Oc2ccc(NC(=O)c3ccc4c(=O)n(Cc5ccccc5)cnc4c3)cc2Cl)CC1 | 95% | 20% | 23%
2 | FC(F)(F)c1ccc2[nH]c(-c3cccc(-c4cccc(CNCCN5CCNCC5)c4)c3)nc2c1.O=C(O)C(F)(F)F | 92% | 18% | 29%
3 | CC(C)NCc1cccc(-c2cccc(-c3nc4ccccc4[nH]3)c2)c1.O=C(O)C(F)(F)F | 100% | 22% | 11%
4 | Cc1cc(N(C)C2CCN(CC3CCCCC3)C2)nc(Nc2ccc(Cl)cc2)n1 (configuration not stated) | 98% | 35% | 0%
5 | COc1ccc2nc3cc(Cl)ccc3c(NCCCO)c2c1 | 100% | 100% | 32%
6 | CS(=O)(=O)NCCCNCc1cccc(-c2cccc(-c3nc4cc(F)ccc4[nH]3)c2)c1.O=C(O)C(F)(F)F | 100% | 5% | 4%
7 | Cc1nc2ccc3ccc(CNc4ccc(C(=O)CC(CCC(=O)O)C(=O)O)cc4)cc3c2c(=O)[nH]1.[Cl-].[Na+] (configuration not stated) | 95% | 96% | 51%
8 | O=c1cc(NCCC2CC=CCN2Cc2ccc(Cl)c(Cl)c2)[nH]c2ccccc12 (configuration not stated) | 94% | 77% | 7%
9 | CC(C)c1ccc(NC(=O)N[C@H]2CCN(CCCCCNC(=O)/C=C/c3ccc(Cl)c(Cl)c3)C2)cc1 | 100% | 14% | 56%
10 | Cc1ccc(NC(=O)NC2CCN(c3ccnc4cc(Cl)ccc34)CC2)cc1.O=C(O)C(F)(F)F | 100% | 47% | 4%
11 | CC(C)NCc1cccc(-c2cccc(NC(=O)c3cccc(C#N)c3)c2)c1.O=C(O)C(F)(F)F | 99% | 22% | 12%
12 | Clc1nc2ccccn2c1C=Cc1ccc2ccccc2n1 | 86% | 75% | 0%
13 | Cc1sc(NC(=O)Cc2cccc(C(F)(F)F)c2)nc1-c1cccc(Cl)c1 | 100% | 95% | 15%
14 | COc1ccc2nc(C)cc(Nc3ccc(Oc4ccc(Br)c5ccccc45)c(Cl)c3)c2c1 | 100% | 100% | 100%
15 | CN1CCN(c2ccnc3ccc(NC(=O)Nc4ccc(Cl)cc4)cc23)CC1 | 100% | 99% | 11%
16 | CCOC(=O)c1ccc(NC(=O)N[C@@H](Cc2ccccc2)C(=O)NC2CCN(Cc3ccc(O)c(OC)c3)C2)cc1 (some centres not stated) | 88% | 0% | 0%
17 | COc1ccc2c(NN=Cc3ccccc3)ccnc2c1 | 100% | 98% | 18%
18 | CN(C)C1CCN(Cc2ccc(N3CCN(Cc4cccc5[nH]ccc45)CC3)nc2)CC1 | 80% | 17% | 11%
19 | O=C(Nc1cccc(-c2ccc(CN3CCCC3)cc2)c1)c1cccc(F)c1.O=C(O)C(F)(F)F | 99% | 17% | 20%
20 | Cc1ccoc1C(=O)Nc1cccc(-c2cccc(-c3nc4ccccc4[nH]3)c2)c1 | 85% | 20% | 43%
21 | CO/C(=C\C=C\c1cc2cc(Cl)ccc2[nH]1)C(=O)NCCCN1CCN(c2cc(Cl)ccc2OC)CC1 | 97% | 21% | 41%
22 | Cc1ccccc1C1CCN(c2ccc(C(=O)Nc3ccc(F)cc3)cn2)CC1.O=C(O)C(F)(F)F | 96% | 96% | 45%
23 | Cc1cc(N[C@@H](CC(C)C)C(=O)NCc2cccs2)nc(NCCc2ccccc2)n1.O=C(O)C(F)(F)F | 94% | 8% | 1%
24 | O=C(O)c1ccc2c(c1)N(C(=O)CNCc1ccc(F)cc1)CC(=O)N2CCCc1ccccc1 | 95% | 0% | 1%
25 | O=C(Nc1ccc(-c2nc3ccccc3[nH]2)cc1)c1cnc(Cl)c(Cl)c1 | 100% | 95% | 11%
26 | CC(C)Sc1nc(-c2ccccc2)nc2c1COC(C)(C)C2 | 98% | 41% | 2%
27 | Cc1cccc2nc(-c3cccc(-c4ccc(NC(=O)NCc5cccc(F)c5)cc4)c3)[nH]c12 | 100% | 83% | 40%
28 | O=C(Nc1cccnc1)c1cc(-c2cccnc2)nc2ccc(Br)cc12 | 99% | 60% | 9%
29 | COc1cccc(C(=O)C2CC2CN(C)CCC(O)c2ccc(Cl)c(Cl)c2)c1 (configuration not stated) | 99% | 95% | 17%
